Measured values taken from PubChem BioAssay.
Calls of active or inactive are those of the source. Unless noted, no rule for the calls is given here.

Legend:
[1] = tested on: Wnt5a (protein binding on small-molecule microarray); assay: Wnt5a binders on small-molecule microarray, primary screen, biophysical, 635/667 nm fluorescence (AID 1142); details: 635 nm fluorescence, higher = more signal;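 also: fluorescence read at 667 nm with signal to noise per printed feature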
[2] = cell viability in Huh7 cells, primary screen, cytotoxicity control for HCV replication inhibitor project, CellTiter-Glo luminescence, basal, 48 h (AID 1143); details: Huh7 HCV replicon, higher = more signal, called active from +8 up or from −8 down;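 also: Huh7 hepatoma cells carrying a hepatitis C replication reporter with no stimulus; test concentration not given here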
[3] = P. aeruginosa biofilm formation inhibitors, primary screen, PAO1 strain, BacTiter-Glo luminescence, LB-PBS (AID 1144); details: 12 h, higher = more signal
[4] = CREB reporter modulators without forskolin, primary screen, cell-based, PC12, CRE-LacZ reporter, unstimulated (AID 1145); details: no forskolin, luminescence, 4.5 h, higher = more signal, called active from +8 up or from −8 down
[5] = CREB reporter modulators under forskolin, primary screen, cell-based, PC12, CRE-LacZ reporter, forskolin-stimulated (AID 1146); details: luminescence, 4.5 h, higher = more signal, called active from +8 up or from −8 down;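 also: PC12 cells with 6xCRE LacZ reporter stimulated by forskolin 10 µM; beta-galactosidase reporter signal reflecting CREB driven transcription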
[6] = target: Streptavidin (Streptomyces avidinii) (UniProt P22629); assay: streptavidin binders on small-molecule microarray, primary screen, artefact control for SMM compound annotation, biophysical, 635/667 nm fluorescence (AID 1147); details: streptavidin binding, higher = more signal;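 also: signal reflects streptavidin binding to arrayed compounds as a control protein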
Chain of Streptavidin (Streptomyces avidinii) (P22629 whole entry, looked up): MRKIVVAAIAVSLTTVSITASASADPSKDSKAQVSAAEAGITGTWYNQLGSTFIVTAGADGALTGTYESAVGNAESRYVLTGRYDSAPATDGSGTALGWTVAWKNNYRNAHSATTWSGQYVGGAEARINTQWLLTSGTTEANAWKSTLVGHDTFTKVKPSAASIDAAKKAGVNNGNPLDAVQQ

[7] = small-molecule binders of probe aInhba, primary screen, biochemical, small-molecule microarray, 635/667 nm fluorescence (AID 1148); details: higher = more signal;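 also: score merges 667nm spot fluorescence with signal-to-noise for antibody binding to printed compounds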
Torsin-1A (Homo sapiens) [8] = target: Torsin-1A (Homo sapiens) (UniProt O14656); assay: torsin A binders from cell lysate, primary screen, small-molecule microarray, wild-type, 635/667 nm (AID 1149); details: COS7 hTOR1A-WT lysate, 635 nm fluorescence, higher = more signal
Chain of Torsin-1A (Homo sapiens) (O14656 whole entry, looked up): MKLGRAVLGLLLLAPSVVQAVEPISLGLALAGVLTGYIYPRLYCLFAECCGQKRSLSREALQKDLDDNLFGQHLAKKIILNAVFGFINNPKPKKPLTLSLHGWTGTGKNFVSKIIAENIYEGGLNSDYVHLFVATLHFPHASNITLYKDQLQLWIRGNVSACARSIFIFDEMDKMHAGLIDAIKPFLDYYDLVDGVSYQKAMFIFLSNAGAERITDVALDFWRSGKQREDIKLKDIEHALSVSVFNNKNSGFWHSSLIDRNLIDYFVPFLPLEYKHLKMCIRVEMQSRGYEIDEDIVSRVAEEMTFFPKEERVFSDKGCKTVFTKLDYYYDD

Torsin-1A (Homo sapiens) [9] = target: Torsin-1A (Homo sapiens) (UniProt O14656); assay: small-molecule binders of mutant TOR1A in lysate, primary screen, cell lysate, small-molecule microarray, COS7 lysate, 635/667 nm fluorescence (AID 1150); details: COS7 hTOR1A mutant lysate, 635 nm fluorescence, higher = more signal;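 also: score pools 667 nm emission and signal to noise measuring lysate protein binding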
[10] = tested on: Sonic hedgehog protein (Shh); assay: small-molecule binders of Shh protein, primary screen, biochemical, small-molecule microarray, 635/667 nm fluorescence (AID 1151); details: small-molecule microarray binding, 635 nm fluorescence; higher = more signal;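 also: Shh protein binding to compounds spotted on small-molecule microarray slides; score combines spot fluorescence intensity with signal-to-noise across triplicate slides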
[11] = E. coli DRC41 culture turbidity changes, primary screen, E. coli filamentation inducer project, strain DRC41, OD650, 48 h (AID 1152);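 also: E. coli MC1000 strain DRC41 lacking acrAB efflux pump and sulA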; details: E. coli DRC41 (acrAB sulA), higher = more signal, called active from +8 up or from −8 down
[12] = small-molecule binders of probe aLefty1, primary screen, biochemical, small-molecule microarray, 635/667 nm fluorescence (AID 1153); details: higher = more signal;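 also: score merges spot fluorescence with signal-to-noise ratio from the scanned slide images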
[13] = PSAC antagonists in infected red cells, primary screen, cell-based, P. falciparum Indochina, OD700, 1 h (AID 1154); details: P. falciparum Indochina infected RBC osmotic lysis, higher = more signal, called active from +8 up or from −8 down
[14] = PSAC antagonists in infected red cells, primary screen, cell-based, P. falciparum Indochina, OD700, 2 h (AID 1155);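 also: lysis reports solute entry through the parasite surface anion channel PSAC; channel blockers reduce lysis of infected cells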; details: P. falciparum Indochina infected erythrocytes, osmotic lysis OD700; higher = more signal, called active from +8 up or from −8 down
[15] = osmotic lysis modulators in infected erythrocytes, primary screen, PSAC antagonist project, cell-based, P. falciparum Indochina, OD700, 3 h (AID 1156); details: higher = more signal, called active from +8 up or from −8 down
[16] = PSAC antagonists in infected red cells, primary screen, cell-based, P. falciparum Indochina, OD700, 18 h (AID 1157); details: P. falciparum Indochina infected erythrocytes, osmotic lysis OD700, 18 h; higher = more signal, called active from +8 up or from −8 down
[17] = modulators of S6 phosphorylation in cells, primary screen, cell-based, A549, cytoblot, luminescence, serum-stimulated (AID 1158); details: A549 phospho-S6 cytoblot, 5 h, higher = more signal;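 also: serum-stimulated A549 lung adenocarcinoma cells; signal is phosphorylated S6 detected by cytoblot immunostaining with HRP secondary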
[18] = target: NADPH oxidase 2 (Homo sapiens) (UniProt P04839); assay: NOX2-dependent H2O2 signal modulators, primary screen, NOX inhibitor project, cell-based, HEK293-NOX2, PMA-stimulated, Amplex Red fluorescence (AID 1159); details: 45 min, higher = more signal, called active from +8 up or from −8 down; also: test concentration not given here
Chain of NADPH oxidase 2 (Homo sapiens) (P04839 whole entry, looked up): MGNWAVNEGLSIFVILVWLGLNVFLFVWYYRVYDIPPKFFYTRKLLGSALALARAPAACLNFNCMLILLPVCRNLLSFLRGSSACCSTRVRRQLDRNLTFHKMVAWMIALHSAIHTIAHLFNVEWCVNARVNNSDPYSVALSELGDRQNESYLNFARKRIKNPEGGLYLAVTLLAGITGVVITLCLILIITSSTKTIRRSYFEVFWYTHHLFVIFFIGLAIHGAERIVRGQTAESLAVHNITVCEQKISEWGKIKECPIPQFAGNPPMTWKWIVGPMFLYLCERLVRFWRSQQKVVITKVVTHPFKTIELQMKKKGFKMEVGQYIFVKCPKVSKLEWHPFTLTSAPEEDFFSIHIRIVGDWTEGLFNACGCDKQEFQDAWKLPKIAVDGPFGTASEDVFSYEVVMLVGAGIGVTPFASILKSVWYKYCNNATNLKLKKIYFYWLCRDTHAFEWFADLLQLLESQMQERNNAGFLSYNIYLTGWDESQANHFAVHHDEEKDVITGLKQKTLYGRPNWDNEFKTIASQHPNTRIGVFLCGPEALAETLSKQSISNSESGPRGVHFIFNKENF

[19] = target: NADPH oxidase 4 (Homo sapiens) (UniProt Q9NPH5); assay: NOX4-dependent H2O2 signal modulators, primary screen, NOX inhibitor project, cell-based, HEK293-NOX4, tetracycline-induced, Amplex Red fluorescence (AID 1160); details: 45 min, higher = more signal, called active from +8 up or from −8 down
Chain of NADPH oxidase 4 (Homo sapiens) (Q9NPH5 whole entry, looked up): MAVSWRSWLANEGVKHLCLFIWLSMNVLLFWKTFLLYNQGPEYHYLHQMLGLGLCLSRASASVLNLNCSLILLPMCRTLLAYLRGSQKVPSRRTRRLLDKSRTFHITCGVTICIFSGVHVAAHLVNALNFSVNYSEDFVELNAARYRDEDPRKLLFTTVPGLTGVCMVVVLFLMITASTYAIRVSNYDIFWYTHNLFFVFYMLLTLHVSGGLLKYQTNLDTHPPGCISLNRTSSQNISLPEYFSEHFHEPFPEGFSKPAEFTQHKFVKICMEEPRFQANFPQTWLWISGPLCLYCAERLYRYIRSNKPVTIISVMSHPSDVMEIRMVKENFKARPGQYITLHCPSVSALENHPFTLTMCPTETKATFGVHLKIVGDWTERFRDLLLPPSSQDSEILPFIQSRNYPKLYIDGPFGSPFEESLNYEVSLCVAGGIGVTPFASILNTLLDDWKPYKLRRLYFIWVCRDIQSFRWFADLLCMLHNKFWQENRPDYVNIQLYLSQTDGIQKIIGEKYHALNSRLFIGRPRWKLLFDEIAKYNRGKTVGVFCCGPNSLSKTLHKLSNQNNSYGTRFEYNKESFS

[20] = target: NADPH oxidase 5 (Homo sapiens) (UniProt Q96PH1); assay: NOX5-dependent H2O2 signal modulators, primary screen, NOX inhibitor project, cell-based, HEK293-NOX5, Amplex Red fluorescence (AID 1161); details: HEK293-NOX5, ionomycin, 45 min, higher = more signal
Chain of NADPH oxidase 5 (Homo sapiens) (Q96PH1 whole entry, looked up): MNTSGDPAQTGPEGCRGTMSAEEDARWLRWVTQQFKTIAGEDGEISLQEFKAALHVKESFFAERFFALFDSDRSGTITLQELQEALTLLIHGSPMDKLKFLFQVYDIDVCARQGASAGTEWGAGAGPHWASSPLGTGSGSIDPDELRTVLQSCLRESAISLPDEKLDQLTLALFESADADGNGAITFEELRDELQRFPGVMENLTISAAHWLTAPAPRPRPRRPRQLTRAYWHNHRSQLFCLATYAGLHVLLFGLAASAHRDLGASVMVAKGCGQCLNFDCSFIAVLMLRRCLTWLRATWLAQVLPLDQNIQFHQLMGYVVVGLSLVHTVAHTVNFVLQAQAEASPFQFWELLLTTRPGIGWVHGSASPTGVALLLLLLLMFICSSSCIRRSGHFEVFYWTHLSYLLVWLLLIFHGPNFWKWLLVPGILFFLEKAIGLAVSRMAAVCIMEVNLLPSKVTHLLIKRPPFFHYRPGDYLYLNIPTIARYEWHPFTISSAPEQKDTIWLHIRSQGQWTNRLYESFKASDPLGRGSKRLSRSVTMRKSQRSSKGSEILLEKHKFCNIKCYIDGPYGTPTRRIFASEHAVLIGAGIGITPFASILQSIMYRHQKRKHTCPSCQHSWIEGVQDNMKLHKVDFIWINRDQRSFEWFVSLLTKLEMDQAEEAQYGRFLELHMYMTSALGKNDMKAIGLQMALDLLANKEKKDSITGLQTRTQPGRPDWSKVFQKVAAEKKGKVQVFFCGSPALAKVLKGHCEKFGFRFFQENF

Structure (SMILES)	composite z-score [1]	z-score [2]	z-score [3]	z-score [4]	z-score [5]	composite z-score [6]	composite z-score [7]	composite z-score (Torsin-1A (Homo sapiens) [8])	composite z-score (Torsin-1A (Homo sapiens) [9])	composite z-score [10]	z-score [11]	composite z-score [12]	z-score [13]	z-score [14]	z-score [15]	z-score [16]	z-score [17]	z-score [18]	z-score [19]	z-score [20]
COCC(=C=CC[C@@H](O)c1cccc(OCCO)c1)C[C@@H](O)c1ccccn1	0.0068	0.0726 (inactive)	0.786 (inactive)	0.378 (inactive)	-1.16 (inactive)	-0.229	-0.0403	0.839	0.344	1.29	0.335 (inactive)	0.0903	12 (active)	1.42 (inactive)	0.97 (inactive)	0.675 (inactive)	-0.613	1.96 (inactive)	0.744 (inactive)	0.254
NC(=O)NCC#Cc1ccc2c(c1)[C@]1(C(=O)N2)[C@H](C(=O)Nc2nc3ccccc3s2)[C@H]2C(=O)O[C@H](c3ccccc3)[C@H](c3ccccc3)N2[C@@H]1c1ccccc1OCCO	0.436	-4.58 (inactive)	-1.22 (inactive)	0.0776 (inactive)	-0.327 (inactive)	2.4	0.105	-0.3	0.0607	2.04	1.07 (inactive)	1.33	1.39 (inactive)	0.831 (inactive)	1.18 (inactive)	-0.247 (inactive)	1.76	0.643 (inactive)	-0.228 (inactive)	-3.4
C=CCOC(=O)[C@H]1[C@@H]2C(=O)O[C@@H](c3ccccc3)[C@@H](c3ccccc3)N2[C@@H](c2ccc(OCCOC(=O)[C@H]3C[C@H]4C(=O)N[C@@H](CCCCNC(C)=O)C(=O)N4[C@H]3c3cccc(OCCO)c3)cc2)[C@]12C(=O)Nc1ccccc12	0.791	-1.1 (inactive)	-0.292 (inactive)	-1.08 (inactive)	-0.908 (inactive)	-0.365	-0.21	0.983	0.934	2.07	-0.0842 (inactive)	0.179	3.6 (inactive)	1.52 (inactive)	3.95 (inactive)	1.01 (inactive)	-0.116	2.19 (inactive)	1.93 (inactive)	0.8
O=C(NC1CC1)[C@@H]1c2ccccc2C(=O)N(Cc2ccccc2Cl)[C@H]1c1ccc(CO)cc1	0.201	-2.67 (inactive)	-0.764 (inactive)	-0.0888 (inactive)	-1.69 (inactive)	0.384	0.225	0.725	0.941	0.957	4.2 (inactive)	0.208	3.45 (inactive)	0.652 (inactive)	-1.05 (inactive)	0.204 (inactive)	2.67	-1.1 (inactive)	0.54 (inactive)	0.33
C=CCOC(=O)[C@H]1[C@@H]2C(=O)O[C@@H](c3ccccc3)[C@@H](c3ccccc3)N2[C@@H](c2ccc(OCCOC(=O)[C@H]3C[C@H]4C(=O)N[C@@H](CCCCNC(C)=O)C(=O)N4[C@H]3c3ccc(O)cc3)cc2)[C@]12C(=O)Nc1ccc(I)cc12	0.413	-1.48 (inactive)	0.399 (inactive)	5.04 (inactive)	6.74 (inactive)	0.142	0.098	0.807	1.01	2.09	-1.8 (inactive)	0.204	-0.858 (inactive)	0.461 (inactive)	0.675 (inactive)	-0.214 (inactive)	-0.635	1.36 (inactive)	0.823 (inactive)	0.935
C=CC(=C)[C@H]1Oc2ccccc2S(=O)(=O)N2CCC[C@@H]12	0.0964	-4.18 (inactive)	1.16 (inactive)	0.483 (inactive)	0.133 (inactive)	0.331	-0.0332	-1.02	-1.06	0.0906	-0.829 (inactive)	0.131	4.63 (inactive)	0.751 (inactive)	-0.309 (inactive)	0.01 (inactive)	0.0928	-0.0944 (inactive)	-1.04 (inactive)	-1.38
[N-]=[N+]=Nc1ccccc1[C@@H]1OC(c2ccc(OCCCO)cc2)=N[C@]1(CCS(=O)(=O)c1ccccc1)C(N)=O	0.903	-1.12 (inactive)	0.378 (inactive)	0.218 (inactive)	-1.09 (inactive)	2.03	0.207	0.641	0.91	-0.398	0.307 (inactive)	0.572	29.1 (active)	26.1 (active)	1.26 (inactive)	5.2 (inactive)	0.0742	-1.8 (inactive)	2.14 (inactive)	0.903
COCCOC(=O)N1C(=O)[C@@]2(c3cc(C#CCCO)ccc31)[C@H](C(=O)N1CCCCCCC1)[C@H]1C(=O)O[C@H](c3ccccc3)[C@H](c3ccccc3)N1[C@@H]2c1ccc(OCCO)cc1	0.87	-1.2 (inactive)	-0.589 (inactive)	-0.581 (inactive)	-0.571 (inactive)	1.43	1.38	1.8	1.44	1.53	0.712 (inactive)	2.45	7.78 (inactive)	1.37 (inactive)	-1.22 (inactive)	0.982 (inactive)	-0.215	0.931 (inactive)	0.94 (inactive)	0.603
CCOC(=O)C[C@H]1[C@H](OC(=O)c2ccc(C(=O)c3ccccc3)cc2)[C@@H](NC(=O)c2ccccc2)c2cc(OCCCO)ccc2N1C(=O)c1ccc2ccccc2n1	0.152	-0.0123 (inactive)	0.0501 (inactive)	3.66 (inactive)	-0.712 (inactive)	1.22	-0.0468	0.478	0.179	-0.25	0.181 (inactive)	-0.328	2.66 (inactive)	0.748 (inactive)	-0.2 (inactive)	0.454 (inactive)	-0.0519	-1.14 (inactive)	0.923 (inactive)	1.94
